Unmarked numbers belong to inactive results. Results filed as inconclusive are left out. The source made the active and inactive calls. Unless noted, calls follow the shape of the dose curve; as a rule, active = well fitted curve in the direction sought with a large enough effect in the repeat runs; inconclusive = weak or mixed curves; inactive = no such curve, though single readings can be large; an effect the other way counts as inactive or inconclusive.

Assay [1] can be described thus: qHTS assay for small molecule agonists of the p53 signaling pathway (AID 651631; calls by dose curve; also: nearly all actives have a fitted effect of over 15% in size). In outline: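 p53RE-bla HCT-116 cells; compounds 16 h, 37 °C; LiveBLAzer B/G FRET substrate 2 h RT; fluorescence intensity read-out, qHTS format.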
On the technique in general: Quantitative high-throughput screening tests each substance at several concentrations.

Assay [2] in a line: qHTS assay for small molecules that induce genotoxicity in human embryonic kidney cells expressing luciferase-tagged ATAD5 (AID 651632). Also: nearly all actives have a fitted effect of over 15% in size. Summed up: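 Genotoxicity read-out via ATAD5-luciferase: HEK293T cells, 16 hr compound incubation at 37C, Amplite detection.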
The nature of assay [3]: qHTS assay for small molecule agonists of the p53 signaling pathway - cell viability (AID 651633; calls by dose curve;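 also: p53RE-bla HCT reporter cells with a stable beta-lactamase p53 reporter; series mostly up to about 83 µM; nearly all actives have a fitted effect of over 30% in size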). In outline:
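p53RE-bla cells, seeded at 4,000 per well and rested 5 h at 37 C/5% CO2, received compounds in DMSO for 16 h at 37 C. CellTiter-Glo was then added, and luminescence was read after 30 min at room temperature to gauge cytotoxicity.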

Assay [4] is described as follows: qHTS assay for small molecules that induce genotoxicity in human embryonic kidney cells expressing luciferase-tagged ATAD5 - cell viability (AID 651634; calls by dose curve; also: nearly all actives have a fitted effect of over 25% in size). Summed up: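 Live-cell protease activity (CellTiter-Fluor, fluorescence) indicates viability. HEK293T cells with luciferase-tagged ATAD5; 15.5 hr compound treatment at 37C.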
A short description of assay [5]: qHTS assay for small molecule disruptors of the mitochondrial membrane potential - cell viability (AID 720634; calls by dose curve;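 also: human HepG2 liver cancer cells; series mostly up to about 83 µM; nearly all actives have a fitted effect of over 20% in size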). In outline:
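Human hepatoma HepG2 cells were treated for 1 hr with test chemicals, then given m-MPI dye and CellTiter-Glo. Cell viability reflects luminescence proportional to cellular ATP.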

A short description of assay [6]: qHTS assay for small molecule disruptors of the mitochondrial membrane potential (AID 720635). Also: potency is read from the fitted curve at half-maximal effect. In outline:
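HepG2 cells (2,000/well) attached overnight at 37C, then took compound for 1 hr at 37C, 5% CO2. Mito-MPS dye was added for 30 min; fluorescence was read at 490/535 nm (monomers) and 540/590 nm (aggregates).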

Assay [7] in a line: qHTS assay to test for compound auto fluorescence at 590 nm (red) in HepG2 cells (AID 720674). Summed up: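 Intrinsic compound fluorescence in the red window (Ex/Em 540/590 nm) is measured in attached HepG2 cells exposed for 1 hr, DMSO vehicle as baseline, benchmarked to Rose Bengal sodium.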
A short description of assay [8]: qHTS assay to test for compound auto fluorescence at 535 nm (green) in HepG2 cells (AID 720675).
A short description of assay [9]: qHTS assay to test for compound auto fluorescence at 460 nm (blue) in HEK293 cells (AID 720678). In outline:
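Cells were seeded and left to adhere for 4-5 hr at 37C. Compounds were then pin-transferred. After an overnight incubation at 37C under 5% CO2, intrinsic fluorescence at 405/460 nm was measured and referenced to triamterene.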

A short description of assay [10]: qHTS assay to test for compound auto fluorescence at 590 nm (red) in HEK293 cells (AID 720679). In outline: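 Each well held 2,000 HEK293 cells in medium containing 10% dialyzed FBS. Following 4-5 hr attachment at 37C, 23 nL test compound or DMSO was added; plates sat overnight, and red fluorescence (540/590nm) was recorded.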
Assay [11] can be described thus: qHTS assay to test for compound auto fluorescence at 535 nm (green) in HEK293 cells (AID 720680).
The nature of assay [12]: qHTS assay to test for compound auto fluorescence at 460 nm (blue) in HEK293 cell free culture (AID 720681). In outline: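 Test compounds were pinned into cell-free culture medium (DMEM with 10% FBS) and fluorescence was read directly at Ex/Em 405/460 nm. Signals were expressed as fluorescence equivalents of triamterene, with DMSO vehicle as control.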
Assay [13] can be described thus: qHTS assay to test for compound auto fluorescence at 535 nm (green) in HEK293 cell free culture (AID 720682). Summed up: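 Cell-free medium (DMEM, 10% FBS) receives compound or DMSO by pintool. Plate read directly at Ex 485/Em 535 nm. Signal converted to fluorescein equivalency.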
A short description of assay [14]: qHTS assay to test for compound auto fluorescence at 590 nm (red) in HEK293 cell free culture (AID 720683). In outline: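 Tox21 10K library compounds were pinned into cell-free DMEM with 10% FBS and fluorescence was read at excitation 540 nm. Activity is expressed as Rose Bengal sodium equivalency.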
Assay [15] in a line: qHTS assay to test for compound auto fluorescence at 590 nm (red) in HepG2 cell free culture (AID 720684). In outline: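 Measured in medium alone (MEM containing 10% FBS) following pintool addition of compound; emission at 590 nm with 540 nm excitation, referenced to Rose Bengal sodium.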
Assay [16] can be described thus: qHTS assay to test for compound auto fluorescence at 460 nm (blue) in HepG2 cell free culture (AID 720685). In outline:
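Compound (23 nL) or DMSO pinned into cell-free MEM with 10% FBS; blue fluorescence read at 405/460 nm excitation/emission, expressed as auto-fluorescence equivalency to triamterene.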

Assay [17] in a line: qHTS assay to test for compound auto fluorescence at 535 nm (green) in HepG2 cell free culture (AID 720686).
Assay [18] can be described thus: qHTS assay to test for compound auto fluorescence at 460 nm (blue) in HepG2 cells (AID 720687). In outline: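 Cells (2,000/well in MEM with 10% FBS) attached overnight at 37 C, then were exposed to compound or DMSO for 1 hr at 37 C, 5% CO2. Fluorescence read at Ex/Em 405/460 nm, expressed as triamterene-equivalent signal.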
Assay [19] concerns the target Glucocorticoid receptor (Homo sapiens) (UniProt P04150). The assay is described as follows: qHTS assay to identify small molecule agonists of the glucocorticoid receptor (GR) signaling pathway (AID 720691; active = well fitted activation curve with a large enough effect in the signal ratio in the repeat runs, not every such curve was filed as active; the % refers to the signal ratio). Summed up: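 Beta-lactamase reporter activity, read as fluorescence intensity, was measured in GR-bla HeLa cells exposed to compounds for 18 h at 37 C and then loaded with LiveBLAzer B/G FRET substrate for 2 h at room temperature.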

The target is the same in assay [20]. The assay can be described thus: qHTS assay to identify small molecule antagonists of the glucocorticoid receptor (GR) signaling pathway (AID 720692; active = well fitted inhibition curve with a large enough effect in the signal ratio in the repeat runs, not every such curve was filed as active; the % refers to the signal ratio). Summed up: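 Fluorescence from cleaved LiveBLAzer B/G FRET substrate reports GRE-driven beta-lactamase in HeLa cells; compounds are tested against 5 nM dexamethasone (final) over 18 h at 37 C, substrate incubation 2 h at room temperature.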

Chain of Glucocorticoid receptor (Homo sapiens) (P04150 whole entry, looked up): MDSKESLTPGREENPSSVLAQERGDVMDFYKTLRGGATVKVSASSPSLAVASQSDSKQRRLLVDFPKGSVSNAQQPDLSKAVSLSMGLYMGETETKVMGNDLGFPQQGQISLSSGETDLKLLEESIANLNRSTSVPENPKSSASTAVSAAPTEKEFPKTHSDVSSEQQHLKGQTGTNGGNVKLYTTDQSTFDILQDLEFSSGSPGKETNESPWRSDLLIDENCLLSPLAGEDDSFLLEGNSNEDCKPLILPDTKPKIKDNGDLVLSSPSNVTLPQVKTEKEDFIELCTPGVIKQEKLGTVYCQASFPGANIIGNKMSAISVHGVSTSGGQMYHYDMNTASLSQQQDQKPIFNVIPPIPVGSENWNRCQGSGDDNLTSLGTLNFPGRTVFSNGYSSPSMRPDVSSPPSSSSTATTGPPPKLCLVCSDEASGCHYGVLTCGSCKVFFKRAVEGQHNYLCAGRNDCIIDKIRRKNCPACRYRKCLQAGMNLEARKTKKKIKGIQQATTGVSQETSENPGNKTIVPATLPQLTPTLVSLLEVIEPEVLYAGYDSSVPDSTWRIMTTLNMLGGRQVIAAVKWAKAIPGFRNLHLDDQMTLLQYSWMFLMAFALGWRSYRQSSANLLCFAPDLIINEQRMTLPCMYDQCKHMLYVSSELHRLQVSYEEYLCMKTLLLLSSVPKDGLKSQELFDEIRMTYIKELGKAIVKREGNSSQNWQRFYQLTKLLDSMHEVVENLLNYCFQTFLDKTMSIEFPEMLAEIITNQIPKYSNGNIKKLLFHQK

Regarding `CCCCCCC(CCCCCCCCCCC(=O)OCC(COC(C)=O)OC(C)=O)OC(C)=O` (centres undefined), the Potency result in [1], in [2], in assay [3], in [4], in assay [5] and in assay [6] was “inactive” in each case. Moreover, the Potency result in assay [9], in assay [12], in assay [16], in [18] and in assay [19] was “inactive” each time. Besides, the outcome in assay [7], in assay [8], in [10], in assay [11], in assay [13] and in assay [14] was inactive. For the same compound, the compound was classed as inactive in assay [15] and in [17].

As for `N[C@@H](CS)C(=O)O`, the Potency entry in assay [1], in assay [2], in assay [3], in assay [4], in [5] and in assay [9] was “inactive” each time. Also, the Potency entry in [12], in [16] and in assay [18] was “inactive” throughout. Besides, the Potency in assay [6] was 27.7 µM (active). Moreover, the outcome in assay [7], in assay [8], in assay [10], in assay [11], in assay [14] and in assay [15] was inactive. In addition, in assay [17], the outcome was inactive.

Take `C#CC(O)CCCCC` (centres undefined): the Potency result in [1], in assay [2], in assay [3], in assay [4], in assay [5] and in assay [9] was “inactive” throughout. In addition, the Potency entry in assay [12], in assay [16] and in assay [18] was “inactive” throughout. Further, the outcome in [7], in [8], in assay [10], in assay [11], in [13] and in assay [14] was inactive. Also, the compound was called inactive in [15] and in assay [17].

In the case of `C=C(C)C(=O)NCCC[N+](C)(C)C`, the Potency result in [1], in [2], in assay [3], in assay [4], in [5] and in [6] was “inactive” throughout. Further, the Potency entry in [12], in assay [16], in assay [18], in assay [19] and in [20] was “inactive” each time. Moreover, the outcome in assay [8], in [10], in assay [11], in assay [13], in [14] and in assay [17] was inactive.

`CC(C)(C)OC(=O)N1C[C@@H](F)C[C@H]1C(=O)O`: the Potency result in assay [1], in assay [2], in assay [3], in [4], in [5] and in assay [6] was “inactive” in each case. Besides, the Potency result in assay [9], in assay [12], in assay [16], in [18] and in assay [20] was “inactive” each time. Moreover, the call in [7], in assay [8], in assay [10], in [11], in assay [13] and in assay [14] was inactive. For the same compound, the result in assay [17] was inactive.

`CC(C)c1cccc(O)c1`: the Potency result in assay [1], in [2], in assay [3], in assay [4], in assay [5] and in assay [12] was “inactive” throughout. For the same compound, the Potency result in assay [16], in assay [18], in assay [19] and in assay [20] was “inactive” in each case. Besides, in [6], the Potency was 64.4 µM (active). For the same compound, the result in [8], in assay [10], in assay [11], in assay [13], in [14] and in [17] was inactive.

Consider `O=S(=O)(O)c1ccccc1O`, for which the Potency entry in [1], in assay [2], in [3], in assay [4], in assay [5] and in assay [6] was “inactive” throughout. The Potency result in assay [12], in [16], in [18], in assay [19] and in assay [20] was “inactive” each time. For the same compound, the compound was called inactive in assay [7], in [8], in assay [10], in [11], in [13] and in assay [14]. Also, the outcome in assay [15] and in assay [17] was inactive.

The record behind these values is PubChem BioAssay (Tox21).
